Among the data in PubChem BioAssay AID1981 (Southern Research Specialized Biocontainment Screening …, 2009) are outcome values, retold here.

Structures are written as SMILES. Among all 2,200 compounds or so, about 480 (22%) were called active. How the calls were made is not given here. Not all results are given here. A call without a number means that no potency is given here. Potency and affinity values are given separately.

The experiment in a line: S. Typhimurium GFP fluorescence modified counterscreen for PhoP regulon inhibitor project dose response (AID 1981). To be noted: 4 h; series mostly up to 150 µM.
Regarding `COc1ccc(-c2csc(NCc3ccco3)n2)cc1`, the outcome was inactive.
For `N#CC1=C(N)SC(N)=C(C#N)C1c1ccc([N+](=O)[O-])cc1`, the outcome was inactive.
With `COc1cccc2c(=O)c3c(cnn3C)n(C)c12`, the outcome was inactive.
`COc1ccc(-c2cc(C(=O)O)[nH]n2)cc1OC`: the result was inactive.
Consider `Cn1c(-c2ccc(N)cc2)nc2ccccc21`, for which the molecule was classed as inactive.
In the case of `CCC(=O)NC1=C(NC(C)c2ccccc2)C(=O)c2ccccc2C1=O` (stereo not drawn), the outcome was inactive.
For `COC(=O)c1sc2ccccc2c1-n1cccc1C(=O)C(=O)Nc1ccc(Cl)cc1`, the molecule was classed as inactive.
Consider `Cn1c(=O)n(CC(=O)Nc2ccccc2)c2ccccc21`, for which the molecule was classed as inactive.
Under `COc1ccc(C(=O)Nc2cc(C)ccc2NC(=O)COc2ccccc2)cc1` stands “inactive”; under `CCN(Cc1ccccc1)C(=O)CN1C(=S)NC(C)(C)CC1C` (stereo not drawn), “inactive”.
The same measure for `CCOC(=O)Cn1nnnc1C(C(C)C)N(Cc1cccs1)Cc1cc2cc(C)ccc2[nH]c1=O` (stereo not drawn): “inactive”; for `CCN(CC)C(=O)CP(=O)(c1ccccc1)c1ccccc1`: “inactive”.
Turning to `Cc1cc(C2=NNC(=NC3CC3)SC2)c(C)n1-c1ccccc1`, the molecule was classed as inactive.
The same measure for `Nc1cc(N)nc(SCC(=O)Nc2ccc3c(c2)OCCCO3)n1`: “inactive”; for `COc1ccc(C(=O)N2CCN(C(=O)c3ccco3)CC2)cc1OC`: “inactive”; for `CCOC(=O)c1sc2nccc(N(C)C)c2c1N=CNOCc1c(F)cccc1Cl`: “inactive”.
As for `O=C(CSc1nnc(-c2cccs2)n1-c1ccccc1)NCc1ccc2c(c1)OCO2`, the result was inactive.
On to `COc1cccc(-c2nnc(SCC(=O)Nc3ccc(OC)c(OC)c3)n2N)c1`, for which the molecule was classed as inactive.
For the molecule `CCCc1cc(-c2nc(N)ncc2-c2ccc3c(c2)OCCCO3)c(O)cc1OC`, the result was inactive.
For the molecule `CCC(CC)C(=O)Nc1cccc(C(=O)N2CCCC2)c1`, the molecule was classed as inactive.
Consider `CCOC(=O)c1[nH]c2ccccc2c1NC(=O)NC1CCCCC1`, for which the result was inactive.
Under `CCOC(=O)CCCNC(=O)COC(=O)CCC(=O)c1ccc(F)cc1` stands “inactive”; under `Cn1c(-c2ccc3nc(N)sc3c2)nc2cc(N)ccc21`, “inactive”.
As to `COc1cc(C=O)ccc1OCCCOc1ccccc1[N+](=O)[O-]`, the result was inactive.
The same measure for `CCOC(=O)COc1ccccc1/C=C\[N+](=O)[O-]`: “inactive”; for `COc1ccc([N+](=O)[O-])cc1NC(=O)C(C)OC(=O)c1ccccc1C(=O)c1ccc(Cl)cc1` (stereo not drawn): “inactive”.
`Cc1ccc(S(=O)(=O)N2CCCC2C(=O)OCc2ccco2)cc1` (stereo not drawn): the call was inactive.
`Cc1nc2c(C(=O)NCCC(C)C)c[nH]n2c(=O)c1Cc1ccccc1F`: the call was inactive.
Regarding `O=C(CCn1nnc(-c2cccs2)n1)NCc1ccccc1Cl`, the molecule was classed as inactive.
Under `Cc1ccc(CCNC(=O)C2CCCN(S(=O)(=O)c3c(C)noc3C)C2)cc1` (stereo not drawn) stands “inactive”; under `CC(C)Cn1c(-c2ccccc2)nc2ccccc2c1=O`, “inactive”.
In the case of `COc1ccc(Cl)cc1C(=O)CSc1nc(N)cc(N)n1`, the call was inactive.
As for `COc1ccc(-c2c/c(=N\c3nc(-c4ccccc4)c(C)s3)c3ccccc3o2)cc1O`, the call was inactive.
Turning to `O=C(N/N=C/c1ccc(F)cc1)c1cc(-c2ccco2)nc2ccccc12`, the outcome was inactive.
Turning to `Cc1ccccc1OCC(=O)N/N=C/c1ccco1`, the result was inactive.
The same measure for `Cc1ccc(NC(=O)CO/N=C(\N)c2nonc2N)cc1`: “inactive”; for `COC(=O)c1ccc(NC(=S)Nc2ccc3ccccc3c2)cc1`: “inactive”; for `Cn1ccnc1SCC(=O)Nc1sccc1C#N`: “inactive”.
The same measure for `NC1=NC2=C(CCCC2)C2(CCCCC2)S1`: “inactive”.
In the case of `CCCCn1c(O)c(C(CC)=Nc2ccc3c(c2)CCC3)c(=O)[nH]c1=O`, the result was inactive.
Regarding `CC(C)c1ccc(O)c(NC(=O)c2cncc(Br)c2)c1`, the result was inactive.
For `COc1ccccc1N1CCN(c2ccc(-c3ccccc3)nn2)CC1`, the molecule was called inactive.
As for `Cc1ccccc1Nc1nnc(SCC(=O)NC2CCCc3ccccc32)s1` (stereo not drawn), the result was inactive.
Regarding `Cc1[nH]nc2c1C(c1cc(Br)cs1)C(C#N)=C(N)O2` (stereo not drawn), the outcome was inactive.
On to `CCCOc1ccc(Cn2cnc3ccccc32)cc1`, for which the result was inactive.
For the molecule `O=C(OCC1COc2ccccc2O1)c1ccccc1F` (stereo not drawn), the molecule was called inactive.
As for `CN(C)CCOC(=O)Cc1ccc(Cl)cc1`, the molecule was classed as inactive.
With `CC(=O)N(Cc1ccc(Cl)cc1)c1cnccn1`, the molecule was classed as inactive.
The same measure for `C/C(Nc1ccc(F)cc1)=C(/C#N)C(N)=O`: “inactive”.
As for `Cc1ccc2c(c1)cc(CN(Cc1ccc3c(c1)OCO3)C(=O)c1cnccn1)c1nnnn12`, the call was inactive.
As for `Cc1nnc(NC(=O)CSc2ncnc3scc(-c4ccccc4)c23)s1`, the molecule was classed as inactive.
As for `O=C(CSc1nnnn1-c1ccccc1)CC(=O)Nc1ccc(Cl)cc1`, the outcome was inactive.
As to `O=C(CSc1nnc2c(Cl)cc(Cl)cn12)NC1CCS(=O)(=O)C1` (stereo not drawn), the outcome was inactive.
For the molecule `COc1ccc(/C=C2\CN(Cc3ccccc3)C/C(=C\c3ccc(OC)cc3)C2=O)cc1`, the molecule was classed as inactive.
Turning to `Cc1cccc(C)c1NC(=O)CSc1nnc(NC(=O)CN2CCOCC2)s1`, the call was inactive.
The same measure for `Cc1cc(C(=O)N/N=C/C=C/c2ccc3c(c2)OCO3)n[nH]1`: “inactive”; for `Cc1cc(C(=O)N/N=C/c2cccc([N+](=O)[O-])c2O)n[nH]1`: “inactive”; for `O=C(N/N=C/c1cccn1-c1ccc([N+](=O)[O-])cc1)C(O)c1ccccc1` (stereo not drawn): “inactive”.
Regarding `CN(C)C(=O)c1cn(N(C)c2ncc(C(F)(F)F)cc2Cl)c(=O)c2ccccc12`, the molecule was classed as inactive.
For `Cc1ccc(-c2cc(-c3ccc(Cl)cc3)c(C#N)c(N)n2)o1`, the result was inactive.
On to `CC(=O)c1cccc(NC(=O)NCc2ccco2)c1`, for which the outcome was inactive.
Consider `Nc1nc(-c2ccc(Br)cc2)cs1`, for which the molecule was classed as inactive.
The same measure for `COc1ccc(-c2cc(N3CCCC3)n3ncnc3n2)cc1`: “inactive”; for `Cc1ccccc1NC(=S)N(CCCN1CCOCC1)Cc1ccccn1`: “inactive”; for `O=c1[nH]c2ccccc2n1C1=CCCC1`: “inactive”.
As for `CCn1c(Cc2c(C)[nH]c3ccccc23)n[nH]c1=S`, the molecule was classed as inactive.
In the case of `Cc1cccc(C)c1NC(=O)CCCSc1nnc(-c2ccc(Cl)cc2)n1-c1ccccc1`, the call was inactive.
Consider `COc1ccccc1-c1cc(C(=O)Nc2cc(C)nn2-c2ccccc2)no1`, for which the outcome was inactive.
Under `Cc1ccc(-n2nc(-c3ccc(N)cc3)cc2N)cc1` stands “inactive”; under `O=C(OCC(=O)c1ccccc1Cl)c1cnccn1`, “inactive”; under `O=C(c1cc2ncc(Br)cn2n1)N1CCOCC1`, “inactive”.
Under `Cc1[nH]c2ccccc2c1C(O)CN1CCN(c2cccc(C(F)(F)F)c2)CC1` (stereo not drawn) stands “inactive”; under `COc1cc(C2Nc3cccc4cccc(c34)N2)cc(OC)c1OC(C)=O`, “inactive”; under `CC(=O)Oc1c2occc2cc2ccc(=O)oc12`, “inactive”.
For `O=C(NCCNS(=O)(=O)c1cccc(C(F)(F)F)c1)c1cc(OCC(F)(F)F)ccc1OCC(F)(F)F`, the call was inactive.
As for `O=c1c(Br)c(Br)cnn1-c1ccccc1`, the molecule was called inactive.
Regarding `CCCOC(=O)C(C)n1cnc2sc(C)c(C)c2c1=O` (stereo not drawn), the molecule was classed as inactive.
Under `Clc1ccc(OCCn2cnc3ccccc32)cc1` stands “inactive”; under `S=C(Nc1ccccc1)Nc1nc2ccccc2n1CCOc1ccc(Cl)cc1`, “inactive”.
In the case of `COc1ccc(OCCSc2nnc3sc4ccccc4n23)cc1`, the call was inactive.
`COC(=O)Cn1c(C)nc2ccccc21`: the outcome was inactive.
On to `COc1ccccc1OCc1ccc(C(=O)N2CCN(C(=O)c3ccco3)CC2)cc1`, for which the molecule was classed as inactive.
Under `Cc1ccc(OCc2nc3ccccc3[nH]2)cc1` stands “inactive”.
In the case of `COc1ccc(C(=O)C(CO)Oc2ccccc2OC)cc1OC` (stereo not drawn), the outcome was inactive.
As for `CCOC(=O)CCC(NC(=O)c1ccc(NCN2C(=O)CCC2=O)cc1)C(=O)OCC` (stereo not drawn), the call was inactive.
In the case of `CC(=O)c1c(C)nc(-c2ccc(Cl)cc2)nc1N=CN(C)C`, the molecule was classed as inactive.
In the case of `Cc1cccc(C=Nc2ccc3c(c2)oc2ccccc23)c1O`, the molecule was classed as inactive.
Regarding `CCc1cccc2c(C#N)cn(CC(=O)NCCOC)c12`, the molecule was called inactive.
Turning to `C/C(=N\n1nnnc1Nc1ccccc1)c1ccc(N)cc1`, the result was inactive.
In the case of `Cc1ccc2c(c1)C(c1ccccc1)NCC(=O)N2` (stereo not drawn), the result was inactive.
For `Cc1cc(C)nc(NC(=O)Cc2cccs2)n1`, the molecule was called inactive.
Consider `COc1ccc(/C=C/C(=O)O)cc1COc1cccc(C)c1`, for which the outcome was inactive.
With `Cc1cccc(OCC(=O)NNc2c3ccccc3nc3ccccc23)c1`, the molecule was called inactive.
For `C=CCN=C(NC#N)SCc1ccccc1Cl`, the result was inactive.
Take `Cc1cc(C)c(NC(=O)COc2ccccc2C(=O)Nc2ccc3c(c2)oc2ccccc23)c(C)c1`: the outcome was inactive.
For `O=C1Nc2ccccc2/C1=C/c1cnc[nH]1`, the outcome was inactive.
For `Cc1ccccc1OCCCCCn1ccnc1`, the molecule was classed as inactive.
Under `Cc1nn(-c2ccccc2)c2sc(-c3n[nH]c(=S)o3)cc12` stands “inactive”; under `COc1ccc(OC)c(S(=O)(=O)N2c3cc(F)ccc3CCC2C)c1` (stereo not drawn), “inactive”.
Under `Cc1cccc(Sc2c([N+](=O)[O-])ncn2C)c1` stands “inactive”.
Regarding `Clc1ccc(OCCn2ccnc2)c2ccccc12`, the call was inactive.
Regarding `Cc1ccc(C(=O)COC(=O)CNS(=O)(=O)c2ccccc2)cc1[N+](=O)[O-]`, the result was inactive.
For the molecule `O=C1/C(=C/c2ccccc2)NC(=S)N1C(c1ccccc1)c1ccccc1`, the molecule was classed as inactive.
On to `Cc1cc(C(=O)NNC(=S)NC(=O)/C=C/c2ccccc2Cl)n[nH]1`, for which the outcome was inactive.
In the case of `CN(c1ccccc1)S(=O)(=O)c1cc(C(=O)Nc2nc3ccccc3[nH]2)ccc1Cl`, the molecule was called inactive.
Consider `COC(=O)CSc1nnc(-c2ccco2)n1Cc1ccco1`, for which the outcome was inactive.
As for `Cc1ccccc1Cn1c(=N)n(CC(=O)c2ccco2)c2ccccc21`, the outcome was inactive.
As for `NC(=O)c1oc2ccccc2c1NC(=O)CN1CCCCC1`, the result was inactive.
In the case of `O=C(CN1CCCCC1)Nc1cccc(Br)c1`, the molecule was classed as inactive.
`O=C(CSc1nnc2n(C3CCCCC3)c(=O)c3ccccc3n12)OC1CCCCC1`: the call was inactive.
As for `OC(COc1ccc2ccccc2c1Br)Cn1ccnc1` (stereo not drawn), the call was inactive.
On to `COc1cc(C)ccc1OCCCOc1ccccc1Br`, for which the call was inactive.
The same measure for `COc1cccc(NC(=O)Cn2c(=O)n(CCCC(=O)NCc3ccco3)c(=O)c3ccccc32)c1`: “inactive”.
As to `Cc1ccc(N(CC(=O)N/N=C/c2ccco2)S(=O)(=O)c2ccccc2)cc1`, the molecule was called inactive.
In the case of `CCCc1ccc(C(=O)CCC(=O)O)cc1`, the outcome was inactive.
`Nc1nonc1C(=O)NCCN=Cc1cc(Cc2ccccc2)cc(Br)c1O`: the molecule was classed as inactive.
For `Nc1nonc1-n1nnc(C(=O)N/N=C/c2ccc(Br)cc2)c1CSC1=NCCS1`, the molecule was classed as inactive.
Consider `COc1cccc(C=NCCNC(=O)c2nonc2N)c1O`, for which the result was inactive.
